Experimental data taken from PubChem BioAssay.
Unmarked numbers belong to inactive results. The source made the active and inactive calls. No stated cut-off is given here; in the data, active means inhibition above about 28%; inactive means the rest.

Test: StAR promoter reporter inhibitors, counter-screen for LRH-1 inverse agonist project, cell-based, luminescence, high throughput (AID 651611)
Details: StAR promoter luciferase reporter counterscreen, at 3.6 µM, active compounds read high

Q: For `COc1ccc(CCNC(=O)CSc2nnc(CNc3ccc(Cl)cc3)o2)cc1OC`, which inhibition is on record?
A: The inhibition was 1.3%.

Q: With `Cc1cccc(CSC(Nc2ccc(F)cc2)=C(C#N)C#N)c1` as the compound, how does the inhibition read?
A: Its inhibition is -5.34%.

Q: For `COc1ccc(CCNC(=O)COC(=O)C2CC2C)cc1` (stereo not given), which inhibition is on record?
A: Its inhibition is 3.36%.

Q: Which inhibition does the source give for `COc1ccc(CCNC(=O)COC(=O)c2cccn2C)cc1` here?
A: The inhibition was 19%.

Q: For `Cc1ccc(CC(=O)Nc2ccncc2)cc1`, which inhibition is on record?
A: The inhibition was 7.72%.

Q: For `Cc1cc(NC(=O)c2ccc([N+](=O)[O-])o2)ccc1NC(=O)c1ccco1`, which inhibition is on record?
A: The inhibition was 1.92%.

Q: For `Cc1ccc(OCCC(=O)OCC(=O)Nc2ccc(N3CCOCC3)cc2)cc1`, which inhibition is on record?
A: Its inhibition is 16.6%.

Q: Which inhibition does the source give for `Cc1ccccc1C(=O)NC1CCN(CC(=O)Nc2ccc(Br)cc2)CC1` here?
A: The inhibition was 5.55%.

Q: Which inhibition does the source give for `COc1ccc(N2C(=O)C(Cl)=C(N3CCOCC3)C2=O)cc1` here?
A: The inhibition was 6.88%.

Q: Which inhibition does the source give for `O=C1/C(=C/c2ccccc2)CN(C(=O)CCN2CCOCC2)C/C1=C\c1ccccc1` here?
A: Its inhibition is 21.9%.

Q: Which inhibition does the source give for `Oc1c(Cl)cc(CN2CCOCC2)c2cccnc12` here?
A: Its inhibition is 4.86%.

Q: Which inhibition does the source give for `CCC(=O)Nc1ccc(NC(=O)CSc2nc3c(c(=O)n(C)c(=O)n3C)n2CC)cc1` here?
A: The inhibition was 34.6% (active).

Q: Which inhibition does the source give for `CCNc1cc(N2CCCC2)ccc1[N+](=O)[O-]` here?
A: Its inhibition is 10.6%.

Q: Which inhibition does the source give for `CC(=O)Nc1cc(-c2ccc(S(C)(=O)=O)cc2)cn2c(-c3ccc(F)cc3)cnc12` here?
A: The inhibition was 17.4%.

Q: Which inhibition does the source give for `O=C(c1ccco1)N1CCCC(N2CCN(c3cccc(C(F)(F)F)c3)CC2)C1` (stereo not given) here?
A: The inhibition was -1.93%.

Q: Which inhibition does the source give for `Cc1cc(C(=O)N/N=C/c2ccc([N+](=O)[O-])o2)c(C)o1` here?
A: Its inhibition is 9.16%.

Q: With `CCOC(=O)c1c2c(n(Cc3ccccc3)c1C)C(=O)C(=O)c1ccccc1-2` as the compound, how does the inhibition read?
A: Its inhibition is 48.7% (active).

Q: With `O=C(Nc1ccccn1)c1ccc([N+](=O)[O-])o1` as the compound, how does the inhibition read?
A: Its inhibition is 14.3%.

Q: For `O=C(Nc1ccc(F)cc1)C(c1cc2ccccc2o1)N1CCN(c2cccc(C(F)(F)F)n2)CC1` (stereo not given), which inhibition is on record?
A: Its inhibition is 11%.

Q: For `CC1(C)CC(=O)C=C(c2ccc3ncccc3c2)C1`, which inhibition is on record?
A: The inhibition was 13.7%.

Q: For `NC(=S)N/N=C/c1ccc(-n2nncc2-c2ccc(Cl)cc2)cc1`, which inhibition is on record?
A: Its inhibition is 12%.

Q: With `O=C(Cn1cnc2c(nnn2-c2ccccc2)c1=O)NCCc1ccccc1` as the compound, how does the inhibition read?
A: Its inhibition is 13.4%.

Q: For `COc1ccc(C2=CC(=O)CC(C)(C)C2)cc1OC`, which inhibition is on record?
A: Its inhibition is -7.16%.

Q: For `Cc1cc(C(=O)NC2CCCc3c2cnn3-c2cccc(C)c2C)n(C)n1` (stereo not given), which inhibition is on record?
A: The inhibition was 33.4% (active).

Q: With `O=C(c1ccccc1)c1cc(-c2ccccn2)c(N2CCOCC2)s1` as the compound, how does the inhibition read?
A: The inhibition was -8.68%.

Q: Which inhibition does the source give for `Cn1c2c(c(=O)n(C)c1=O)C(C(F)(F)F)(C(F)(F)F)N=C(CCC1CCCCC1)N2` here?
A: Its inhibition is 29.6% (active).

Q: For `CCOc1ccc(NC(=O)COC(=O)c2ccc3c(c2)OCCO3)cc1`, which inhibition is on record?
A: Its inhibition is 14%.

Q: For `COc1cc(NC(=O)Cn2ccsc2=N)c(C)cc1[N+](=O)[O-]`, which inhibition is on record?
A: The inhibition was 11.8%.

Q: For `COc1cccc(COC(=O)C2CC(=O)N(Cc3ccco3)C2)c1OC` (stereo not given), which inhibition is on record?
A: The inhibition was 12%.

Q: With `CCOc1ccc(Cc2nnc(SCC(=O)Nc3ccc(C(C)=O)cc3)[nH]c2=O)cc1` as the compound, how does the inhibition read?
A: The inhibition was 1.5%.

Q: Which inhibition does the source give for `O=C(N/N=C/c1cc2c3c(c1O)CCCN3CCC2)c1ccccc1O` here?
A: Its inhibition is 83.4% (active).

Q: Which inhibition does the source give for `CCCN1Cc2cccc(C(=O)NC(C)c3cccs3)c2C1=O` (stereo not given) here?
A: The inhibition was -7.74%.

Q: With `Cn1nnnc1Sc1ncnc2scc(-c3ccc(-c4ccccc4)cc3)c12` as the compound, how does the inhibition read?
A: Its inhibition is 19.4%.

Q: With `C=CCOc1ccccc1CN(C(=O)CCl)c1ccc2c(c1)OCO2` as the compound, how does the inhibition read?
A: Its inhibition is 7.87%.

Q: Which inhibition does the source give for `CCc1cc(=O)oc2cc3occ(-c4ccc(OC)c(F)c4)c3cc12` here?
A: Its inhibition is 26.4%.

Q: With `N#CCSc1ccccc1NC(=O)CN1C(=O)C2CC=CCC2C1=O` (stereo not given) as the compound, how does the inhibition read?
A: The inhibition was 10.9%.

Q: With `C#CCN(C[C@@H]1[C@@H](OC(=O)NCC2CCCCC2)[C@@H](OC(=O)NCC2CCCCC2)Cn2c(=O)ccc(=O)n21)S(=O)(=O)c1ccc(C)cc1` as the compound, how does the inhibition read?
A: The inhibition was 38.3% (active).

Q: With `O=C(CSc1nc2ccc(F)cc2c(=O)n1-c1ccccc1)Nc1ccc2c(c1)CCC2` as the compound, how does the inhibition read?
A: Its inhibition is -3.68%.

Q: Which inhibition does the source give for `O=[N+]([O-])c1ccc(Sc2nnnn2-c2ccccc2)c(Cl)c1` here?
A: Its inhibition is 5.41%.

Q: Which inhibition does the source give for `Cc1cc2nc(C3CCCCC3)c(Cc3ccsc3)n2c(C)c1Br` here?
A: Its inhibition is 4.75%.
